The panel holds about 83,000 compounds, 20% with a hit somewhere; the sample as a whole holds those more often.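 Percent growth is the endpoint: 0 to 100 indicates growth inhibition (40 means 60% inhibition), 0 means no net growth, and negative values indicate cell death.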 Active and inactive are the calls of the source. Rule for the calls: active = growth percent below 10; inactive = the rest.
How the values were obtained:
Assay in all cases: NCI-60 one-dose screen, 48 h (100 = growth as untreated, 0 = no growth, -100 = all killed)
Conditions in all cases: 10 µM unless noted
HCT-15 colon = test system: HCT-15 colon
HT29 colon = test system: HT29 colon
SNB-19 CNS = test system: SNB-19 CNS
U251 CNS = test system: U251 CNS
PC-3 prostate = test system: PC-3 prostate
SK-MEL-5 melanoma = test system: SK-MEL-5 melanoma
UACC-62 melanoma = test system: UACC-62 melanoma
LOX IMVI melanoma = test system: LOX IMVI melanoma
SK-MEL-28 melanoma = test system: SK-MEL-28 melanoma
SK-MEL-2 melanoma = test system: SK-MEL-2 melanoma
EKVX NSCLC = test system: EKVX NSCLC
SN12C renal = test system: SN12C renal
UO-31 renal = test system: UO-31 renal
TK-10 renal = test system: TK-10 renal
ACHN renal = test system: ACHN renal
CAKI-1 renal = test system: CAKI-1 renal
A498 renal = test system: A498 renal
CCRF-CEM leukemia = test system: CCRF-CEM leukemia
MOLT-4 leukemia = test system: MOLT-4 leukemia

Measured: growth

CN1CCN(Cc2ccc(NC(=O)c3cncc(C#Cc4cnc(N)c5cnccc45)c3)cc2C(F)(F)F)CC1
inactive: SNB-19 CNS 32% | U251 CNS 28.9% | PC-3 prostate 26.8% | TK-10 renal 12.8% | CCRF-CEM leukemia 13% | MOLT-4 leukemia 16.8%
active: HCT-15 colon 7.9% | HT29 colon -14.7% | SK-MEL-5 melanoma -45.3% | UACC-62 melanoma -74.8% | LOX IMVI melanoma -93.4% | SK-MEL-28 melanoma -84.5% | SK-MEL-2 melanoma -65.4% | EKVX NSCLC 2.4% | SN12C renal 5.24% | UO-31 renal -21.1% | ACHN renal -9.19% | CAKI-1 renal -18.9% | A498 renal -54.8%

N#Cc1c(Nc2ccccc2)nc2n(c1=O)-c1ccccc1Sc1ccccc1-2
inactive: HCT-15 colon 90.3% | HT29 colon 84.1% | SNB-19 CNS 77.9% | U251 CNS 89.4% | PC-3 prostate 61.3% | SK-MEL-5 melanoma 68.1% | UACC-62 melanoma 69.1% | LOX IMVI melanoma 83.9% | SK-MEL-28 melanoma 83.8% | SK-MEL-2 melanoma 86.9% | EKVX NSCLC 73% | SN12C renal 77.7% | UO-31 renal 53.4% | TK-10 renal 105% | ACHN renal 68.3% | CAKI-1 renal 70.8% | A498 renal 90.2% | CCRF-CEM leukemia 63.4% | MOLT-4 leukemia 51.9%

CC(C)(C)n1cc(-c2ccnc(NCCCNS(=O)(=O)c3ccc(Br)cc3)c2)c(-c2cccc(O)c2)n1
active: HCT-15 colon -47.3% | HT29 colon 1.23% | LOX IMVI melanoma -75.6% | SK-MEL-28 melanoma -32.1% | MOLT-4 leukemia 6.97%
inactive: SNB-19 CNS 48.7% | U251 CNS 29.5% | PC-3 prostate 16.9% | SK-MEL-5 melanoma 15.1% | UACC-62 melanoma 42.9% | SK-MEL-2 melanoma 19% | EKVX NSCLC 50.1% | SN12C renal 42.9% | UO-31 renal 39% | TK-10 renal 90.1% | ACHN renal 33.1% | CAKI-1 renal 36.7% | A498 renal 35.1% | CCRF-CEM leukemia 25.5%

O=C(NCCNc1nccc(-n2ccc3cccnc32)n1)c1ccc(C(F)(F)F)cc1
inactive: HCT-15 colon 104% | HT29 colon 113% | SNB-19 CNS 104% | U251 CNS 99.8% | PC-3 prostate 102% | SK-MEL-5 melanoma 101% | UACC-62 melanoma 94.6% | LOX IMVI melanoma 99.4% | SK-MEL-28 melanoma 105% | SK-MEL-2 melanoma 108% | EKVX NSCLC 94.2% | SN12C renal 98.7% | UO-31 renal 84% | TK-10 renal 134% | ACHN renal 97.6% | CAKI-1 renal 87.6% | A498 renal 108% | CCRF-CEM leukemia 101% | MOLT-4 leukemia 104%

COc1ccc(-c2nc(/C=N/Nc3cc(C)nc4ccc(Br)cc34)c(C)o2)cc1
inactive: SK-MEL-5 melanoma 47.4% | SK-MEL-2 melanoma 104% | A498 renal 58.5%
active: HCT-15 colon -87.4% | HT29 colon -76.2% | SNB-19 CNS -84.4% | U251 CNS -85.8% | PC-3 prostate -78.1% | UACC-62 melanoma -77.5% | LOX IMVI melanoma -86.7% | SK-MEL-28 melanoma -74.6% | EKVX NSCLC -8.99% | SN12C renal -89.2% | UO-31 renal -99.1% | TK-10 renal -51.8% | ACHN renal -100% | CAKI-1 renal -91.2% | CCRF-CEM leukemia -50.4% | MOLT-4 leukemia -53.3%

CCO/C=N/C1=C(C#N)C(c2ccc(Cl)cc2)c2c(c3ccccc3n(C)c2=O)O1 (centres undefined)
active: CAKI-1 renal -0.281%
inactive: HCT-15 colon 41.1% | HT29 colon 35% | SNB-19 CNS 72.9% | U251 CNS 79.3% | PC-3 prostate 63% | SK-MEL-5 melanoma 74.2% | UACC-62 melanoma 46.5% | LOX IMVI melanoma 64.7% | SK-MEL-28 melanoma 83.9% | SK-MEL-2 melanoma 85.4% | EKVX NSCLC 74% | SN12C renal 74.6% | UO-31 renal 56.2% | TK-10 renal 115% | ACHN renal 75.7% | A498 renal 47.9% | CCRF-CEM leukemia 66.9% | MOLT-4 leukemia 75.2%

Cc1cc(N/N=C/c2nc(-c3ccc(Br)cc3)oc2C)c2cc(Br)ccc2n1
inactive: SNB-19 CNS 41.7% | PC-3 prostate 77.2% | SK-MEL-5 melanoma 92.9% | UACC-62 melanoma 73.9% | SK-MEL-28 melanoma 24.7% | SK-MEL-2 melanoma 99% | EKVX NSCLC 90.9% | SN12C renal 26.8% | UO-31 renal 58.7% | TK-10 renal 82% | ACHN renal 64.9% | CAKI-1 renal 88.3% | A498 renal 85.7%
active: HCT-15 colon 6.22% | HT29 colon -16.1% | U251 CNS -9.51% | LOX IMVI melanoma -37.6% | CCRF-CEM leukemia -4.62% | MOLT-4 leukemia 7.29%

NC(=O)c1c(NC(=S)Nc2ccc(OC(F)(F)F)cc2)sc2c1CCC1(C2)OCCO1
inactive: HCT-15 colon 97.5% | HT29 colon 95.6% | SNB-19 CNS 97.5% | U251 CNS 97.2% | PC-3 prostate 92.6% | SK-MEL-5 melanoma 98.2% | UACC-62 melanoma 77.1% | LOX IMVI melanoma 98% | SK-MEL-28 melanoma 104% | SK-MEL-2 melanoma 93.9% | EKVX NSCLC 93.1% | SN12C renal 95.4% | UO-31 renal 88% | TK-10 renal 106% | ACHN renal 99.9% | CAKI-1 renal 93.6% | A498 renal 90.4% | CCRF-CEM leukemia 93.8% | MOLT-4 leukemia 87.3%

COc1cc(NC(N)=NCCC(C)(C)Oc2ccc(C(F)(F)F)cc2)ncc1C#N
active: HCT-15 colon -70.7% | HT29 colon -79.4% | U251 CNS -98.2% | SK-MEL-5 melanoma -95.8% | UACC-62 melanoma -51.8% | LOX IMVI melanoma -97.2% | SK-MEL-28 melanoma -79.2% | SK-MEL-2 melanoma -38.5% | SN12C renal -90.3% | UO-31 renal -23.5% | TK-10 renal -74.2% | ACHN renal 2.74% | CCRF-CEM leukemia -13.8% | MOLT-4 leukemia -20.8%
inactive: SNB-19 CNS 27.8% | PC-3 prostate 13.4% | EKVX NSCLC 27.1% | CAKI-1 renal 51.6% | A498 renal 42.8%

CC(=O)Nc1ccc(/C=C/C(=O)c2ccccc2)cc1
inactive: HCT-15 colon 91.9% | HT29 colon 83.8% | SNB-19 CNS 77.7% | U251 CNS 74.7% | PC-3 prostate 66.8% | SK-MEL-5 melanoma 100% | UACC-62 melanoma 96.6% | LOX IMVI melanoma 93% | SK-MEL-28 melanoma 103% | SK-MEL-2 melanoma 107% | EKVX NSCLC 112% | SN12C renal 87.5% | UO-31 renal 71.3% | TK-10 renal 110% | ACHN renal 95.3% | CAKI-1 renal 104% | A498 renal 73.4% | CCRF-CEM leukemia 31% | MOLT-4 leukemia 75.5%

CCOC(=O)C1C(=O)C=C(c2ccc(OC)cc2)CC1c1sc(N(C)Cc2ccccc2)nc1Cl (centres undefined)
inactive: HCT-15 colon 93.3% | HT29 colon 88.1% | SNB-19 CNS 74.1% | U251 CNS 84.8% | PC-3 prostate 62.9% | SK-MEL-5 melanoma 81% | UACC-62 melanoma 46.1% | LOX IMVI melanoma 92.1% | SK-MEL-28 melanoma 93.7% | SK-MEL-2 melanoma 74.3% | EKVX NSCLC 82.4% | SN12C renal 79.8% | UO-31 renal 54.2% | TK-10 renal 93.7% | ACHN renal 73.8% | CAKI-1 renal 76.7% | A498 renal 93.6% | CCRF-CEM leukemia 86.5% | MOLT-4 leukemia 61.5%

CCCCCCCCN(CCCCCCCC)CCCCCCNc1cc(OC)cc2cccnc12
active: CCRF-CEM leukemia -59%
inactive: HCT-15 colon 109% | HT29 colon 28.1% | SNB-19 CNS 94.1% | U251 CNS 84.9% | PC-3 prostate 67.2% | SK-MEL-5 melanoma 103% | UACC-62 melanoma 110% | LOX IMVI melanoma 32.3% | SK-MEL-28 melanoma 106% | SK-MEL-2 melanoma 105% | EKVX NSCLC 87.4% | SN12C renal 63.4% | UO-31 renal 55.2% | TK-10 renal 118% | ACHN renal 91.4% | CAKI-1 renal 72% | A498 renal 110% | MOLT-4 leukemia 50%

S=c1[nH]nc(-c2cc3ccc2CCc2ccc(cc2)CC3)n1C1CC1
inactive: HCT-15 colon 96.6% | HT29 colon 95.7% | SNB-19 CNS 95.5% | U251 CNS 97.4% | PC-3 prostate 95.8% | SK-MEL-5 melanoma 95.7% | UACC-62 melanoma 80.2% | LOX IMVI melanoma 95% | SK-MEL-28 melanoma 102% | SK-MEL-2 melanoma 110% | EKVX NSCLC 88.9% | SN12C renal 94.8% | UO-31 renal 88.8% | TK-10 renal 143% | ACHN renal 102% | CAKI-1 renal 98.6% | A498 renal 97.8% | CCRF-CEM leukemia 104% | MOLT-4 leukemia 105%

Nc1cccc(-c2nc3sccn3c2-c2ccnc(NCCCNS(=O)(=O)c3cccc4ccccc34)n2)c1
active: SK-MEL-5 melanoma 4.1% | LOX IMVI melanoma 9.92%
inactive: HCT-15 colon 25.4% | HT29 colon 20.6% | SNB-19 CNS 55.6% | U251 CNS 49.3% | PC-3 prostate 31.2% | UACC-62 melanoma 22.2% | SK-MEL-28 melanoma 64.5% | SK-MEL-2 melanoma 36.3% | EKVX NSCLC 56.7% | SN12C renal 39.3% | UO-31 renal 21.5% | TK-10 renal 76.5% | ACHN renal 31.6% | CAKI-1 renal 34.9% | A498 renal 29.8% | CCRF-CEM leukemia 16.1% | MOLT-4 leukemia 10.3%

CC(=O)Oc1csc(N(C(C)=O)c2cccc(C(F)(F)F)c2)n1
inactive: HCT-15 colon 94.4% | HT29 colon 102% | SNB-19 CNS 97.8% | U251 CNS 88.3% | PC-3 prostate 85.6% | SK-MEL-5 melanoma 92.1% | UACC-62 melanoma 89.2% | LOX IMVI melanoma 92.3% | SK-MEL-28 melanoma 103% | SK-MEL-2 melanoma 96.7% | EKVX NSCLC 46.1% | SN12C renal 89.6% | UO-31 renal 91% | TK-10 renal 108% | ACHN renal 102% | CAKI-1 renal 98.4% | A498 renal 85.2% | CCRF-CEM leukemia 60.9% | MOLT-4 leukemia 104%

COc1cc(-c2nn(C(=O)NS(=O)(=O)c3ccccc3)cc2-c2ccncc2)ccc1Cl
inactive: HCT-15 colon 97.9% | HT29 colon 53.9% | SNB-19 CNS 95.3% | U251 CNS 81.6% | PC-3 prostate 78.2% | SK-MEL-5 melanoma 95.6% | UACC-62 melanoma 66.7% | LOX IMVI melanoma 71.5% | SK-MEL-28 melanoma 91.8% | SK-MEL-2 melanoma 94.8% | EKVX NSCLC 56.1% | SN12C renal 82.4% | UO-31 renal 69.7% | TK-10 renal 83% | ACHN renal 80.3% | CAKI-1 renal 84.8% | A498 renal 60.3% | CCRF-CEM leukemia 92.8% | MOLT-4 leukemia 83.9%
